Most compounds without a hit are left out; they make up all but 2.7% or so of the library.
SENP6 block: SENP6 protease inhibition | Q9GZR1 | Recombinant SENP6 catalytic domain, aminoluciferin luminescence | inhibition, % at 10 µM | hit rate 1.8% among 330,000 | AID 2599;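 active means inhibition above about 50% at the single tested dose, limit read from the data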
SENP8 block-1: SENP8 protease inhibition; purified SENP8, Z-RLRGG-aminoluciferin cleavage, luminescence; inhibition, % at 10 µM; hit rate 1.2% among 330,000; AID 2540; in the data active means inhibition above about 50%
SENP7 inh: SENP7 protease inhibition; Q9BQF6; recombinant SENP7, Z-RLRGG-aminoluciferin luminescence, 40 min; inhibition, % at 5 µM; hit rate 1.5% among 330,000; AID 434973;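 active means inhibition above about 50% at the single test dose, limit read from the data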
Target sequence (Q9BQF6 706-1050 limits assumed): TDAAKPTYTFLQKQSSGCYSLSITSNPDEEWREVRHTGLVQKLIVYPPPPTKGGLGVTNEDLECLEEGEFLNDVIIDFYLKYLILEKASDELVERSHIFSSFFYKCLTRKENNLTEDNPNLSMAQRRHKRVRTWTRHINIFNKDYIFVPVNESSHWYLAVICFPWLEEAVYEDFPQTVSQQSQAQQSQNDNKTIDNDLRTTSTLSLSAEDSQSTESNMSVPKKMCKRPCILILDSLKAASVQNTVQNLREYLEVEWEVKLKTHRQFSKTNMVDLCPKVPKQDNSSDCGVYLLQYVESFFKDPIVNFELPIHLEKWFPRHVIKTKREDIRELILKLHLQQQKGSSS
SENP8 block-2: inhibitors of human SENP8 protease; AID 602440; recombinant SENP8, Nedd8 substrate fluorescence; Q96LD8; hit rate 0.64% among 360,000; inhibition, % at 20 µM; in the data active means inhibition mostly above about 40%, no sharp cut-off; inactive means mostly below about 27%
HSP90 inh: blocks HSP90-mediated luciferase refolding in reticulocyte lysate. inhibition, % at 5.6 µM. Rabbit reticulocyte lysate, luciferase refolding luminescence, 3 h. hit rate 0.91% among 290,000;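 active means inhibition above the screen-wide mean plus 3 SD, computed separately per campaign, cut at about 16% in these data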;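 further: inhibitors lower the luminescence because luciferase stays unfolded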
SENP8 conf: human SENP8 inhibition, confirmed; shares compounds with SENP7 inh; Recombinant SENP8, Z-RLRGG-aminoluciferin luminescence, 60 min; inhibition, % at 12.5 µM; hit rate 40% among 6,200; AID 488912;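 active means mean inhibition across replicates above about 50%, limit read from the data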
SENP6 conf: confirmation of human SENP6 protease inhibitors; shares compounds with SENP7 inh; recombinant SENP6, Z-RLRGG-aminoluciferin luminescence; inhibition, % at 12.5 µM; hit rate 58% among 6,200; AID 488915
SENP7 conf: confirmation of human SENP7 protease inhibitors; shares compounds with SENP7 inh; recombinant SENP7, Z-RLRGG-aminoluciferin luminescence, 40 min; inhibition, % at 12.5 µM; hit rate 69% among 6,200
Casp3 select: selectivity test for SENP inhibitors: human caspase-3 inhibition; shares compounds with SENP7 inh; purified caspase-3, Z-DEVD-aminoluciferin luminescence, 60 min; inhibition, % at 12.5 µM; hit rate 60% among 6,200;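 active means mean inhibition above about 50%, limit read from the data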
Target sequence (P42574 28-227 limits assumed): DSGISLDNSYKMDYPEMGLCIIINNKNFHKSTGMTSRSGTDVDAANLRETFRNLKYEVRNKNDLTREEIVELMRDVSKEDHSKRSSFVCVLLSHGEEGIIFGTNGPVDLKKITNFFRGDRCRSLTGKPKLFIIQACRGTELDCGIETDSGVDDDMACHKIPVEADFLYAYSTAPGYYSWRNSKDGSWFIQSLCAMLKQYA
SENP luc ctr: counter-screen for SENP inhibitors: luminescence interference; shares compounds with SENP7 inh; Pre-incubated SENP8/Z-RLRGG-aminoluciferin, luciferase luminescence interference; inhibition, % at 12.5 µM; hit rate 39% among 6,200;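 active means mean inhibition above about 50% when retested at one dose, limit read from the data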
Large screens that a line does not name were inactive (follow-up assays come after a bar, where shown).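 How the source made its calls, unless noted: active means mean inhibition above about 50% in the one-dose retest (limit read from the data); inactive means the rest.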

Cc1ccc(NC(=O)c2nnn(CC(=O)Nc3ccccc3)c2N)cc1C	none
O=C(C#Cc1ccccc1)Nc1cccc(F)c1	SENP6 block 81, SENP8 block-1 71, SENP7 inh 84 | SENP8 conf 85 | SENP6 conf 83 | SENP7 conf 93 | Casp3 select 67 | SENP luc ctr 75
O=C(/C=C/c1ccc2c(c1)OCO2)c1ccc[nH]1	SENP6 block 77.3, SENP8 block-1 58.5, SENP7 inh 77.7 | SENP8 conf 72.9 | SENP6 conf 64.3 | SENP7 conf 90.7 | Casp3 select inactive | SENP luc ctr 68.6
CC1(C)Cc2nc(N)c(=O)sc2C1	none
CCC1(C)Cc2ccccc2-c2nc(SCC(N)=O)[nH]c(=O)c21 (stereo not drawn)	none
C[C@H]1COC2=C1C(=O)C(=O)c1c2ccc2c1CCCC2(C)C	none (no result: SENP6 block, SENP8 block-1, SENP7 inh)
CC1=NN(c2cccc([N+](=O)[O-])c2)C(=O)C1	none
CN(C)c1ccnc2sc3c(SCc4ccc(Cl)cc4)ncnc3c12	SENP7 inh 58 | SENP8 conf inactive | SENP6 conf inactive | SENP7 conf inactive | Casp3 select inactive | SENP luc ctr inactive
c1ccc(Nc2nc(-c3cccnc3)cs2)nc1	SENP6 block 88, SENP8 block-1 55, SENP7 inh 81 | SENP8 conf inactive | SENP6 conf inactive | SENP7 conf 88 | Casp3 select 79 | SENP luc ctr inactive
O=C(/C=C/c1cccc(F)c1)OCC(=O)N1CCCc2ccccc21	none (no result: HSP90 inh)
COc1cccc2cc(-c3nc4ccccc4[nH]3)c(=O)oc12	SENP7 inh 59 | SENP8 conf inactive | SENP6 conf inactive | SENP7 conf inactive | Casp3 select inactive | SENP luc ctr inactive
CSc1ccccc1C(=O)Nc1ccc(C)c(C)c1	SENP6 block 65, SENP7 inh 68 | SENP8 conf 54 | SENP6 conf 52 | SENP7 conf 84 | Casp3 select 74 | SENP luc ctr 70
Cc1nc2ccc(NC(=O)c3cccnc3)cc2s1	none
CCN(C(=O)COC(=O)c1cc(OC)ccc1Br)C1CCS(=O)(=O)C1 (stereo not drawn)	none (no result: HSP90 inh)
Cc1cnc(C(=O)Nc2ccc(F)cc2)cn1	SENP6 block 61, SENP7 inh 58 | SENP8 conf inactive | SENP6 conf inactive | SENP7 conf 74 | Casp3 select 81 | SENP luc ctr inactive
Nc1c(C(=O)NCc2ccc3c(c2)OCO3)c2nc3ccccc3nc2n1CCCN1CCOCC1	SENP6 block 92.0, SENP8 block-1 91.4 | SENP8 conf inactive | SENP6 conf inactive | SENP7 conf inactive | Casp3 select inactive | SENP luc ctr inactive
Cc1cccc(-c2nc3cc([N+](=O)[O-])ccc3o2)c1	SENP7 inh 82 | SENP8 conf inactive | SENP6 conf inactive | SENP7 conf 72 | Casp3 select 75 | SENP luc ctr inactive
O=C(/C=C/c1ccccc1Cl)c1ccc(O)cc1	SENP6 block 90, SENP8 block-1 82, SENP7 inh 73 | SENP8 conf inactive | SENP6 conf inactive | SENP7 conf inactive | Casp3 select inactive | SENP luc ctr 55
O=c1c2cc(N3CCOCC3)ccc2[nH]c(=S)n1CCCN1CCCC1	none
COc1ccc(CCNC(=O)c2nnn(-c3ccccc3OC)c2N)cc1OC	none
COc1ccc(N(C(=O)CNC(=O)c2ccco2)C(C(=O)NC2CCCCC2)c2ccco2)cc1 (stereo not drawn)	SENP6 block 60 | SENP8 conf inactive | SENP6 conf inactive | SENP7 conf inactive | Casp3 select inactive | SENP luc ctr inactive
Oc1ccccc1C=NCCCCCCN=Cc1ccccc1O	SENP6 block 69, SENP8 block-1 59 | SENP8 conf inactive | SENP6 conf inactive | SENP7 conf inactive | Casp3 select inactive | SENP luc ctr inactive
CC(NC(=O)C(=O)NCc1cccs1)c1ccccc1 (stereo not drawn)	none
CC(C)(C)N1CC2(c3ccccc3)CN(C(C)(C)C)CC(c3ccccc3)(C1)C2=O	none
COc1ccc(CCn2ccc(O)c(Cc3ccc(Cl)cc3)c2=O)cc1OC	none
COc1cc(NC(C)CCCNC(C)C)c2ncccc2c1OC (stereo not drawn)	none (no result: SENP6 block, SENP8 block-1, SENP7 inh, HSP90 inh)
CC(=O)OC1=C(O)C(=O)c2ccccc2C1=O	none (no result: SENP8 block-2, HSP90 inh)
O=C(Nc1ccc(C2SCCS2)cc1)c1ccccc1	SENP8 block-1 53, SENP7 inh 92 | SENP8 conf inactive | SENP6 conf inactive | SENP7 conf inactive | Casp3 select inactive | SENP luc ctr inactive
Oc1cc2ccccc2cc1-c1n[nH]c(=S)o1	SENP6 block 91, SENP8 block-1 94, SENP7 inh 75 | SENP8 conf 98 | SENP6 conf 98 | SENP7 conf 101 | Casp3 select 96 | SENP luc ctr 96
Cc1ccc(C(=O)c2ccc([N+](=O)[O-])cc2)cc1	none
O=C(/C=C/c1ccc(O)cc1)c1ccccc1	SENP8 block-1 94.6, SENP7 inh 93.4 | SENP8 conf inactive | SENP6 conf 99.3 | SENP7 conf 102.7 | Casp3 select 91.6 | SENP luc ctr 98.5
COc1cccc(C(=O)Nc2nnc(-c3ccccc3)s2)c1OC	SENP6 block 79, SENP8 block-1 57, SENP7 inh 55 | SENP8 conf inactive | SENP6 conf inactive | SENP7 conf 64 | Casp3 select 61 | SENP luc ctr inactive
Cc1ccccc1/C=C1\CCCc2ccccc2C1=O	SENP6 block 88, SENP8 block-1 95, SENP7 inh 97 | SENP8 conf 95 | SENP6 conf 98 | SENP7 conf 102 | Casp3 select 93 | SENP luc ctr 94
O=C(CC(Nc1ccc(Cl)cc1)C(=O)O)c1ccccc1 (stereo not drawn)	SENP6 block 92, SENP8 block-1 77, SENP7 inh 81 | SENP8 conf inactive | SENP6 conf 86 | SENP7 conf 78 | Casp3 select 67 | SENP luc ctr inactive
CCCCOc1ccc(Br)cc1/C(C)=N/NC1=NCCN1	none
CCCCOc1ccccc1C1NC(=O)NC(C)=C1C(=O)OCCOCC (stereo not drawn)	none
